Experimental findings from PubChem BioAssay AID1851 (National Center for Advancing Translational Sciences (NCATS), 2009) are described below.

Several values for one entry are separate records, joined by “and”; a condition that tells them apart may be missing. Equal values may be shown once. Among all 16,000 compounds or so, about 5,100 (32%) were called active. Another 25% or so got no clear call; they are omitted. Some of the results follow. Values without a mark were called inactive. Calls follow the shape of the dose curve; as a rule, active = well fitted curve in the direction sought with a large enough effect; inconclusive = small, poorly fitted or top-dose-only effect, or effect the other way; inactive = no such curve, though single readings can be large or run the other way.

As a reminder, the AC50 is the concentration giving half of the maximal activity seen.
% is scaled to controls: 0 for no effect and ±100 for the full control effect.

For the test, the target named is Cytochrome P450 3A4 (Homo sapiens) (UniProt P08684). Description: Cytochrome panel assay with activity outcomes. As to conditions: recombinant CYP, pro-luciferin dealkylation, luminescence, p450-cyp3a4; series mostly up to 57.1 µM.
Chain of Cytochrome P450 3A4 (Homo sapiens) (P08684 whole entry, looked up): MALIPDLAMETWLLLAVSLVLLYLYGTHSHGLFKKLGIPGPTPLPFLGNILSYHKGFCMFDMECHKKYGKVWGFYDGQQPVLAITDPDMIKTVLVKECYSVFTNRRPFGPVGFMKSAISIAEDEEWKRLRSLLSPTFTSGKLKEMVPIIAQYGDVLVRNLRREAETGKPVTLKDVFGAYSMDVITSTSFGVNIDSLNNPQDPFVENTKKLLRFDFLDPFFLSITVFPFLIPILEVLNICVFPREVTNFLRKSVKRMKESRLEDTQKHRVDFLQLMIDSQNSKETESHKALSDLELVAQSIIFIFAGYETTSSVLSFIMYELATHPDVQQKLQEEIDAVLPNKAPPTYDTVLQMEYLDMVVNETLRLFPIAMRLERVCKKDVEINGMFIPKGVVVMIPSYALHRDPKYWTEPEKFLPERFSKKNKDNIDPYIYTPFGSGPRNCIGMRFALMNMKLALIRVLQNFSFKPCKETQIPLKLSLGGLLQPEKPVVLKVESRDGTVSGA
As to `Cc1ccc(-c2csc(C(C#N)=C3CCCC3)n2)cc1`, the AC50 was 20 µM (active).

For `CCCNC(=O)c1cc2c(C(F)(F)F)nn(C)c2s1`, the activity, negative = inhibition is 19.2% [at 2.29 µM].

Turning to `Cn1cc(-c2nc3cncnc3n(-c3ccccc3)c2=O)c2ccccc21`, the AC50 was 10 µM (active).

As for `O=C(O)c1[nH]c2c([N+](=O)[O-])cc([N+](=O)[O-])cc2c1C(=O)O`, the activity, negative = inhibition was 3.73% [at 11.4 µM].

Turning to `CCC(=O)Nc1ccc(NC(=O)CSc2nnnn2-c2cccnc2)cc1C`, the AC50 was 3.55 µM (active).

With `Cc1cccc(NC(=S)NNC(=O)c2csc3c2CCCC3)c1`, the activity, negative = inhibition is -15.2% [at 2.29 µM].

As to `CC(=O)N1CCc2cc(S(=O)(=O)CCC(=O)Nc3c(C)n(C)n(-c4ccccc4)c3=O)ccc21`, the AC50 result is “inactive”.

Take `CCc1c(C)c2c(C)[nH]nc2oc1=O`: the AC50 result is “inactive”.

Regarding `COc1ccc(-c2cnnc(CCCn3ccnc3-c3ccccc3)n2)cc1`, the AC50 was 6.31 µM (active).

For the molecule `CCNc1ncc2nc(-c3ccc(F)cc3)c(=O)n(C[C@H]3CCCO3)c2n1`, the AC50 entry is “inactive”.

With `CC(C)(CS)C(=O)N1CCC[C@H]1C(=O)O`, the activity, negative = inhibition was 3.01% [at 25.6 µM].

With `CC(C)CNC(=O)c1nc(-c2ccccc2)n(-c2ccccc2)n1`, the AC50 result was “inactive”.

As to `CN(C)CCCN=c1c2ccccc2n(C)c2[nH]c(=O)n(C)c(=O)c12`, the activity, negative = inhibition was 2.56% [at 11.4 µM].

Take `CN(C)c1ccc(-c2nc(-n3ccnc3)c3ccccc3n2)cc1`: the AC50 was 0.631 µM (active).

On to `Cn1c(=O)c(-c2cccs2)nc2cnc(Oc3ccccc3)nc21`, for which the AC50 result is “inactive”.

Regarding `N[C@@H](Cc1cc(CP(=O)(O)O)cc(-c2ccccc2Cl)c1)C(=O)O`, the AC50 result was “inactive”.

For the molecule `Cn1cccc1C(=O)N1CCC2(CC1)CCN(c1cccc(-c3ccccc3)c1)CC2`, the AC50 result was “inactive”.

Regarding `O=C(CN1C(=O)c2ccccc2S1(=O)=O)Nc1ccccc1`, the AC50 entry is “inactive”.

On to `Cc1ccccc1OCC(O)Cn1c2ccccc2c2ccccc21` (stereo not drawn), for which the AC50 was 12.6 µM (active).

On to `CCNC(=O)c1ccc(-n2nc(C)cc2-c2ccccc2)cc1`, for which the AC50 result was “inactive”.

Turning to `COc1cccc(-c2nc(N(C)Cc3ccco3)c3ccccc3n2)c1`, the AC50 was 10 µM (active).

In the case of `Cc1noc(C)c1-c1ccc2ncnc(N3CCN(C)CC3)c2c1`, the AC50 was 25.1 µM (active).

As for `O=C(c1cc(C(F)(F)F)cc(C(F)(F)F)c1)N1CCC2(CC1)CN(Cc1ccccc1)C2`, the AC50 entry is “inactive”.

As for `CN(C)/C(CN1CCN(C=O)CC1)=C1\N=C(c2ccccc2)OC1=O`, the AC50 result was “inactive”.

With `CC(C)CC(C(=O)NCC1CCCO1)N(C(=O)Cn1nnc(-c2ccc(F)cc2)n1)c1ccccc1F` (stereo not drawn), the AC50 was 14.1 µM (active).

As to `Cc1ccc2nc(C3CCCN(C(=S)Nc4ccccc4C)C3)[nH]c2c1` (stereo not drawn), the AC50 was 6.31 µM (active).

In the case of `C/C(=N\NC(N)=S)c1ccc[nH]1`, the activity, negative = inhibition is -6.66% [at 11.4 µM].

Take `CC1CCN(CC[S-])CC1.O.O.[Cl][Pt]`: the activity, negative = inhibition was -1.49% [at 11.4 µM].

For the molecule `O=C(Nc1cccc2ncccc12)c1ccc(-c2ccc(Br)cc2)o1`, the AC50 is 2.82 µM (active).

Take `CC(C)OC(=O)CSc1nc(-c2ccc(F)cc2)nc2ccc(F)cc12`: the AC50 result was “inactive”.

As to `Nc1nc2n[nH]nc2c(=O)[nH]1`, the AC50 result was “inactive”.

On to `CCOC(=O)C1CN(S(=O)(=O)c2cccc(C(F)(F)F)c2)c2cc(CC(=O)OC)ccc2O1` (stereo not drawn), for which the AC50 was 5.01 µM (active).

Consider `CCCCC(=O)Nc1ccc(C(=O)NNC(=O)CCc2ccccc2)cc1`, for which the AC50 result was “inactive”.

In the case of `Cc1noc(C)c1-c1nc(Nc2ccncc2)c2ccccc2n1`, the AC50 is 0.316 µM (active).

In the case of `O=C(Cn1cnc2ccccc21)NC(c1ccccc1)c1ccccc1`, the AC50 is 7.94 µM (active).

For `NCCCCCCCCCCN`, the AC50 entry is “inactive”.

Take `COc1ccccc1-c1cncnc1N1CCN(C)CC1`: the AC50 was 2.51 µM (active).

For `COC(=O)[C@H]1C[C@@H]1[C@H](NC(=O)c1cc(C)nn1C)c1ccccc1`, the AC50 is 6.31 µM (active).

As to `Cc1ccc(OC(=O)c2cccc(C(=O)Oc3ccc(C)cc3)n2)cc1`, the activity, negative = inhibition is 6.37% [at 11.4 µM].

With `O=C(Nc1ccc2c(c1)OCCO2)c1cc2sccc2n1Cc1ccccc1`, the AC50 was 6.31 µM (active).

On to `C[C@@H]1CCCC(CC(=O)O)(CC(=O)O)C1`, for which the activity, negative = inhibition was -9.8% [at 11.4 µM].

Take `COC(=O)c1cc(Br)c(=O)n(CCc2ccc(O)cc2)c1`: the AC50 is 15.8 µM (active).

Turning to `O=C(Nc1nccs1)c1sc2cc(Cl)ccc2c1Cl`, the concentration at half-maximal activity (AC50) is 10 µM (active).

Regarding `CCCOc1ccccc1-c1nc2n[nH]nc2c(=O)[nH]1`, the AC50 result is “inactive”.

`Nc1nc2c(c(=O)[nH]1)CN(c1ccc(S(N)(=O)=O)cc1)CN2`: the activity, negative = inhibition is -4.97% [at 11.4 µM].

In the case of `Cc1cc(C)cc(Oc2coc3cc(OC(=O)c4cccs4)ccc3c2=O)c1`, the AC50 entry is “inactive”.

For `CC(C)=CCc1c2c(c3occ(-c4ccc(O)c(O)c4)c(=O)c3c1O)C=CC(C)(C)O2`, the activity, negative = inhibition is 0.0575% [at 11.4 µM].

Regarding `COc1ccc(Nc2ncc(C(=O)N3CCN(Cc4ccccc4)CC3)c3ccccc23)cc1`, the activity, negative = inhibition was -29.5% [at 2.29 µM].

Turning to `O=C1CCCC=C1[C@H](O)c1ccc([N+](=O)[O-])cc1`, the activity, negative = inhibition was -12.2% [at 11.4 µM].

Take `O=C1c2ccccc2C(=O)N1CC1CCCO1` (stereo not drawn): the AC50 result is “inactive”.

Regarding `O=C(Nc1cccc(F)c1)N1CC[C@@]2(CCCN(C(=O)c3cnccn3)C2)C1`, the AC50 is 12.6 µM (active).

Take `COc1ccc(C(C)=O)c(OC(=O)c2ccco2)c1`: the AC50 entry was “inactive”.

As for `O=S(=O)(C[C@H](O)C(Cl)(Cl)Cl)NNc1ccccc1`, the activity, negative = inhibition was -15.6% [at 11.4 µM].

As for `Cc1ccc(NC(=S)Nc2nc(CC(=O)Nc3ccccc3)cs2)cc1`, the AC50 is 6.31 µM (active).

Turning to `NCCCC(=O)O`, the AC50 result is “inactive”.

`Cc1cnc(CNc2ncncc2-c2ccoc2)cn1`: the AC50 is 2 µM (active).

As for `COc1ccccc1N1CCN(Cc2cc(=O)n3ccsc3n2)CC1`, the AC50 result was “inactive”.

As to `CCC(=O)Nc1ccc2c(c1)C(=O)c1ccccc1C2=O`, the half-maximal activity concentration (AC50) was 7.08 µM (active).

`COc1ccccc1-c1nc(NCc2cnc(C)cn2)c2ccccc2n1`: the AC50 is 15.8 µM (active).

Consider `COc1ccc2[nH]cc(CCNc3ncncc3-c3cccnc3)c2c1`, for which the AC50 was 0.794 µM (active).

Consider `CCC(C)C(NS(=O)(=O)c1ccc(C)cc1)C(=O)Oc1ccc2c3c(c(=O)oc2c1)CCC3` (stereo not drawn), for which the AC50 was 7.94 µM (active).

Regarding `O=C(Nc1cccc(Br)c1)/C(=C\c1cccnc1)NC(=O)c1ccco1`, the AC50 is 0.501 µM (active).

For `CSc1ccc(S(=O)(=O)Nc2ccc3c4c(cccc24)CC3)cc1`, the AC50 was 5.01 µM (active).

On to `COC(=O)c1ccc(N2CCN(CC(=O)c3ccc(-c4ccccc4)cc3)CC2)c([N+](=O)[O-])c1`, for which the activity, negative = inhibition was 15.7% [at 2.29 µM].

Regarding `Clc1cccc(Nc2ncnc3ccc(Br)cc23)c1`, the AC50 was 14.1 µM (active).

For `O=C(CSc1nnc(COc2ccccc2)n1-c1ccccc1)c1ccccc1`, the AC50 is 14.1 µM (active).

Consider `Cc1ccc(C(=O)Nc2ccc(Cc3ccncc3)cc2)cc1[N+](=O)[O-]`, for which the AC50 is 0.355 µM (active).

Turning to `CN1CCN(c2ncc3ncc(=O)n(C[C@H]4CCCO4)c3n2)CC1`, the AC50 result was “inactive”.

As to `COc1cccc(Cn2c(=O)c(CCc3ccccc3)nc3cnc(N4CCN(C)CC4)nc32)c1`, the AC50 is 15.8 µM (active).

Take `Cc1cc(NC(=O)Nc2ccc(N(C)C)cc2)c2cc(F)cc(F)c2n1`: the AC50 was 6.31 µM (active).

With `COc1ncc2nc(-c3cccs3)c(=O)n(C)c2n1`, the half-maximal activity concentration (AC50) is 15.8 µM (active).

With `O=C(Oc1ccccc1)N1CCC[C@@]2(CCN(c3ccncc3)C2)C1`, the AC50 was 12.6 µM (active).

In the case of `NCCCCN`, the AC50 result was “inactive”.

For `Nc1[nH]c(=S)[nH]c(=O)c1N=Nc1c(Br)cc(S(N)(=O)=O)cc1Br`, the activity, negative = inhibition was -21% [at 11.4 µM].

`Cc1cccc(C)c1OCC(O)CNC(C)(C)C` (stereo not drawn): the AC50 entry was “inactive”.

As for `O=C(O)C1=C/C(=C(/c2ccccc2)c2cc(C(=O)O)c(O)c3ccccc23)c2ccccc2C1=O`, the activity, negative = inhibition is 6.76% [at 11.4 µM] and -24.1% [at 11.4 µM].

For `Cc1cccc(CNc2ncnc3ccc(-c4ccc5c(c4)OCO5)cc23)c1`, the AC50 was 2 µM (active).

As for `CN1CCN(c2cc(-c3ccccc3C(F)(F)F)ncn2)CC1`, the AC50 entry was “inactive”.

With `CC(=O)c1ccc(N2CCC(c3cc(-c4ccc(Cl)cc4Cl)n[nH]3)CC2)c([N+](=O)[O-])c1`, the AC50 is 12.6 µM (active).

Take `CCCCn1c(SCc2c(C)noc2C)nc2cc(S(N)(=O)=O)ccc21`: the AC50 was 0.708 µM (active).

As for `O=C(CNC1CCCCCC1)Nc1ccccc1N1CCCCC1`, the activity, negative = inhibition was -25% [at 2.29 µM].

On to `Cc1ccc(NC(=O)/C(=C\c2ccc3c(c2)OCO3)NC(=O)c2ccco2)cc1`, for which the AC50 is 2.51 µM (active).

`N#CCCn1c(=O)c(-c2cccc(C#N)c2)nc2cnc(Oc3cccc(Cl)c3)nc21`: the AC50 result is “inactive”.

For `CCC(CC)C(=O)Nc1cccc(/C(C)=N/NC(=O)c2c(Br)cnn2C)c1`, the AC50 is 14.1 µM (active).

`CCNc1ncc2nc(CCc3ccccc3)c(=O)n(Cc3ccc(F)cc3)c2n1`: the AC50 was 2.51 µM (active).

For `Nc1c(OCC(=O)O)ccc2cc(S(=O)(=O)O)ccc12`, the activity, negative = inhibition was -9.68% [at 11.4 µM].

In the case of `CN(C)C(=O)c1ccc(-c2nccc(N(C)Cc3ccco3)n2)cc1`, the AC50 result is “inactive”.

As for `COC(Cn1c(C)c(C(C)=O)c(C(C)=O)c1C)OC`, the AC50 result was “inactive”.

Take `c1ccc(-c2nccc(-c3ccc(-n4cnc5ccccc54)cc3)n2)nc1`: the AC50 entry was “inactive”.

On to `O=C(NC1CCCc2ccccc21)c1ccc(=O)[nH]c1` (stereo not drawn), for which the activity, negative = inhibition is 10.9% [at 2.29 µM].

With `CCS(=O)(=O)N1CCC(C(=O)NCCCN2CCN(c3ccccc3F)CC2)CC1`, the AC50 entry is “inactive”.

Consider `CNC(=O)C(=O)NCCc1ccc(Cl)cc1`, for which the AC50 entry was “inactive”.

With `Cn1c(CC(=O)Nc2ccc(Cl)c(Cl)c2)nnc1SCC(=O)N1CCN(c2ccccc2)CC1`, the AC50 was 1.58 µM (active).
